Hit rate of the full screen: of about 48,000 compounds, about 13,000 (27%) showed an effect of 50% or more. The list shows a part of the results.

Here are results for 46 compounds from ChEMBL document CHEMBL3988442, “University of Dundee, Small-Polar-MMV Screening Library” (2021).

This assay relates to Wolbachia pipientis. In words: Anti-Wolbachia Cell-Based Screen. It is filed as functional. Also noted: scale not given: in the data most compounds retested in dose-response had high values. As to conditions: 5 µM.
For the compound `CN(C)C(=O)CN1C[C@@H]2CC[C@H](C1)N(C(=O)Cc1ccccc1Cl)C2`, the “Percent Effect” value was -1.206%.

Regarding `O=C(NC[C@H]1C[C@@H]2CCN1C[C@@H]2CN1CCCC1)c1ccco1`, the “Percent Effect” value came out at 7.038%.

For the compound `CCN1CCN(c2cncc(Cl)n2)CC1`, the “Percent Effect” value is 88.05%.

In the case of `C[C@@H]1C[C@H]2CN(Cc3nccs3)C[C@H]2O1.O=C(O)C(F)(F)F`, the “Percent Effect” value is recorded as -5.34%.

With `CN1CCC2(COCc3cnc(-c4ccccc4)nc32)C1.O=C(O)C(F)(F)F` (stereo unspecified), the “Percent Effect” value came to 9.461%.

With `COCCN1CCC2(CC1)C(=O)Nc1ccc(C(=O)NC(C)C)cc12.O=C(O)C(F)(F)F`, the “Percent Effect” value is recorded as 101%.

Turning to `O=C(CC1CC1)N[C@@H]1CN(Cc2ccncc2)C[C@@H]2CCCO[C@@H]21.O=C(O)C(F)(F)F.O=C(O)C(F)(F)F`, the “Percent Effect” value is recorded as -9.965%.

Take `COc1cccc(CC(C)NCC(=O)Nc2ccccc2C)c1` (stereo unspecified): the “Percent Effect” value is recorded as 0.2022%.

As to `CCN1CCNC(=O)C12CCN(C(=O)c1ccccn1)CC2`, the “Percent Effect” value is on record as 120%.

`CC(C)NC1CC2(CCNCC2)c2cc(F)ccc21.Cl.Cl` (stereo unspecified): the “Percent Effect” value is recorded as 1.689%.

Take `O=C(C1CCCCC1)N1C[C@@H]2CCNC[C@@H]21`: the “Percent Effect” value turned out to be -27.82%.

`O=C(c1onc2ccccc12)N1CCC2(CCCNC2)C1` (stereo unspecified): the “Percent Effect” value came out at 102.5%.

With `CCN1CCN(Cc2nc(C)no2)CC1`, the “Percent Effect” value is recorded as 8.697%.

Regarding `CC(=O)N1CC2(CCNCC2)c2cc(C)ccc21`, the “Percent Effect” value is -30.16%.

`CC[C@H]1CN2CC[C@H]1C[C@@H]2CNC(=O)Nc1ccc(Br)cc1`: the “Percent Effect” value is -5.559%.

On to `CC[C@@H]1N(Cc2ccncc2)CCC[C@]12CCC(=O)N2C.O=C(O)C(F)(F)F.O=C(O)C(F)(F)F`, for which the “Percent Effect” value is given as 105.4%.

Consider `CNC(=O)[C@H]1C[C@@H]2CN(Cc3c(C)noc3C)C[C@@H]2N1C(C)=O.O=C(O)C(F)(F)F`, for which the “Percent Effect” value is given as -32.47%.

For `CN1CCN2C[C@@H](CO)[C@H](c3ccccc3)[C@H]2C1`, the “Percent Effect” value was 108.7%.

As for `CC(c1ccccc1F)N1CCN(C(=O)Cc2ccncc2)CC1` (stereo unspecified), the “Percent Effect” value is -4.813%.

On to `O=C(c1ccc(F)c(F)c1)N1C[C@H]2CNC[C@H]2C1`, for which the “Percent Effect” value is -36.88%.

`O=C(O)C(F)(F)F.O=C(O)C(F)(F)F.O=C1CO[C@@H]2CN(Cc3cccs3)C[C@H]2N1Cc1ccncc1`: the “Percent Effect” value amounted to -4.405%.

On to `Cc1nn(CCNC(C)Cn2cncn2)c(C)c1Cl` (stereo unspecified), for which the “Percent Effect” value is -0.5097%.

For the compound `COCC(C)NC(=O)c1cn(C(C)(C)C)c2ncccc12` (stereo unspecified), the “Percent Effect” value was 0.2413%.

Take `CC(C)(C)c1cn(C[C@H]2CC3CCN2C[C@@H]3C(=O)NC2CC2)nn1` (stereo partly specified): the “Percent Effect” value is on record as 12.02%.

`O=C(Nc1cc(C(F)(F)F)c[nH]c1=O)C1CCCN1` (stereo unspecified): the “Percent Effect” value came to 84.36%.

Turning to `CC(C)[C@@H]1CN(C(=O)C2(c3ccccc3)CCN(C)CC2)C[C@H]1C(=O)O`, the “Percent Effect” value was found to be 1.772%.

As for `CCCn1ncc(CN2CCCC(C(=O)c3ccc(SC)cc3)C2)c1C` (stereo unspecified), the “Percent Effect” value came out at -6.021%.

As for `O=C(COc1ccccc1)N1C[C@@H](O)[C@H](N2CCCC2)C1.O=CO`, the “Percent Effect” value turned out to be 3.295%.

Consider `COCCN1CCN(Cc2ccco2)Cc2ccc(C)nc21.O=C(O)C(F)(F)F.O=C(O)C(F)(F)F`, for which the “Percent Effect” value amounted to -4.487%.

As to `CC(C)=CCN1C[C@H]2CC[C@@H]1CN(Cc1cc(=O)[nH]c(=O)[nH]1)C2`, the “Percent Effect” value is recorded as 7.172%.

Consider `Cc1ccc2nc(C)c(C)c(C(=O)N[C@H]3COC[C@@H]3N3CCCC3)c2c1`, for which the “Percent Effect” value is recorded as -0.09991%.

Turning to `COCCN1CCC2(COCc3cnc(-c4ccccc4)nc32)C1.O=C(O)C(F)(F)F` (stereo unspecified), the “Percent Effect” value worked out at 89.12%.

In the case of `Cc1cnc(N2C[C@H]3CCN(CC4CC4)C[C@@H]3C2)nc1.O=C(O)C(F)(F)F`, the “Percent Effect” value amounted to 6.173%.

As for `Cc1ncsc1CN1CC[C@H]2C[C@H](c3ccncn3)O[C@@H]2C1`, the “Percent Effect” value is given as -3.058%.

`O=C(Cc1ccc(CO)cc1)N1CCN(CC2CC2)[C@@H]2CS(=O)(=O)C[C@@H]21`: the “Percent Effect” value was -14.38%.

Turning to `NC(=O)CN1CCCN(C(=O)Cc2ccc(F)c(Br)c2)CC1`, the “Percent Effect” value is -2.154%.

Regarding `Cc1nc(C2(NCC(=O)NC(=O)NCC(F)(F)F)CCCCC2)no1`, the “Percent Effect” value amounted to 132.3%.

On to `OC[C@H]1CN2CCN(c3ccccn3)C[C@@H]2[C@@H]1c1ccccc1`, for which the “Percent Effect” value is 97.55%.

For the compound `CCc1cc(CN(C)C(=O)CN2CC(c3ccccc3)CC2=O)on1` (stereo unspecified), the “Percent Effect” value is -7.018%.

With `O=C(O)C(F)(F)F.O=C(O)C(F)(F)F.c1ccc(COC[C@H]2CC[C@H]3[C@H](CCN3Cc3cccs3)O2)nc1`, the “Percent Effect” value is 0.5679%.

Take `Cc1ccc2c(c1)C1(CCNCC1)CC2NC(C)C.Cl.Cl` (stereo unspecified): the “Percent Effect” value is -0.3898%.

`O=C(N[C@H]1CN(Cc2cccs2)[C@@H]2CCCO[C@H]12)c1cccnc1.O=C(O)C(F)(F)F.O=C(O)C(F)(F)F`: the “Percent Effect” value turned out to be -1.494%.

For the compound `CC(C)n1[nH]c(=O)c2c1NC(=O)CSC2c1cccc(OCC(N)=O)c1` (stereo unspecified), the “Percent Effect” value is recorded as 107.3%.

For `O=C(O)C(F)(F)F.c1ccc(-c2ncc3c(n2)C2(CCN(CC4CC4)C2)COC3)cc1` (stereo unspecified), the “Percent Effect” value is recorded as 6.483%.

Regarding `CN1CCC2(CCN(C(=O)c3cccnc3)C2)C1` (stereo unspecified), the “Percent Effect” value is given as 103.3%.

On to `CCN1CCC2(COCc3c(C)nc(N4CCOCC4)nc32)C1` (stereo unspecified), for which the “Percent Effect” value is on record as 5.011%.
